# From PubChem
# Rows were chosen to be rich in hits. Some 4% of all compounds tested hit in one or more screens of this group.
# MITF TRPM1 inh = reduces MITF-dependent TRPM1 promoter luciferase signal. actives 0.83% (n = 330,000). SK-MEL-5 TRPM1 promoter luciferase, 24 h. inhibition, % at 12.5 µM;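 active = mean inhibition across replicates of 60% or more, whatever share of single replicates reaches that level; inconclusive = some that reach 60%, reason not given; inactive = mean inhibition across replicates below 60%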
# Wnt act = activators of Wnt/beta-catenin signaling | Wnt/beta-catenin reporter cell assay, activator, plate reader | AID 743398 | actives 1.2% (n = 300,000) | activation, % at 9.35 µM; in the data active = activation above about 30%, passing the limit was not always enough; inconclusive = no clear call, values can overlap the other calls;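 note: 0% = neutral control wells and 100% = positive control wells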
# LMP1 NFkB inh = inhibitors of Epstein-Barr LMP1-induced NF-kappaB reporter; inhibition, % at 12.5 µM; LMP1-induced NF-kappaB luciferase reporter cells, luminescence; actives 0.69% (n = 350,000); in the data active = inhibition above about 41%; inconclusive = no clear call, values can overlap the other calls;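 note: 0% = neutral control wells and 100% = reference inhibitor control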
# esBAF inh = SWI/SNF esBAF complex inhibition | reporter increase, % at 12.5 µM | mouse ES cells, Bmi1-luciferase knock-in reporter, 24 h; 100% = twice the neutral-well signal | actives 2% (n = 350,000); in the data active = activation above about 40%; inconclusive = no clear call, values can overlap the other calls;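 note: 0% = median of the plate's neutral control wells and 100% = double that signal; a rise in the Bmi1 reporter signal indicates esBAF inhibition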
# C2C12 statin = protects C2C12 myotubes from simvastatin toxicity; ATP luminescence, 48 h; scaled: DMSO 0, geranylgeraniol control 100; rescue of ATP level, % at 7.49 µM; actives 0.78% (n = 330,000);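 active = mean ATP rescue above about 67%, or every replicate alone reaching that limit, limit read from the data, passing the limit was not always enough; inconclusive = no clear call, values can overlap the other calls; inactive = mean under the limit and some replicate under it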;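 note: myotubes were challenged with 10 µM simvastatin during compound exposure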
# MITF TRPM1 HTS = activators of MITF-driven TRPM1 promoter activity in SK-MEL-5 cells | SK-MEL-5 TRPM1-promoter luciferase, 24 h; % of positive control, neutral wells = 0 | activation, % at 12.5 µM | actives 0.75% (n = 300,000);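 active = mean activation of at least 80% with every replicate also reaching 80%; inconclusive = mean reaches 80% but some replicate falls short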;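 note: 0% = neutral control wells and 100% = parthenolide positive control wells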
# Active calls of the source: *; ? = inconclusive; . = no result shown.
SMILES,MITF TRPM1 inh,Wnt act,LMP1 NFkB inh,esBAF inh,C2C12 statin,MITF TRPM1 HTS
CC(C)NC(=O)N(C)C[C@@H]1OCCCC[C@H](C)Oc2ccc(NS(C)(=O)=O)cc2C(=O)N([C@@H](C)CO)C[C@H]1C,.,.,.,-3.5,.,.
O=C(CC(Nc1ccc(F)cc1)C(=O)O)c1ccccc1 (stereo not given),-33.1,.,-33.3,48.9*,25.3,.
Cc1cc(Cl)c2oc(C(=O)N3CCOCC3)c(C)c2c1,.,3.9,-3.7,66.7*,0.0,.
CC(C)c1ccc(/C=C/c2ccc(=O)n(C)n2)cc1,-58.4,13.6,-44.0,.,.,57.6
Cc1cc(-n2c(C)cc(C(=O)CCl)c2C)no1,76.3*,-0.1,-0.1,.,.,-75.1
Cc1ccccc1NC(C)C(=O)N/N=C/c1c[nH]c2ccccc12 (stereo not given),5.0,-12.9,-3.4,.,.,-4.4
O=C(Nc1ccc(Cl)cc1)c1ccc(OCC2CCCO2)cc1 (stereo not given),-28.5,10.4,-2.1,.,.,23.8
Cc1ccc(-c2csc(N3CCC(C(N)=O)CC3)n2)cc1,-60.8,12.3,-10.6,27.0,3.1,58.7
COc1ccc(CCNS(=O)(=O)c2ccc(Br)cc2)cc1,3.5,-1.3,1.4,7.0,11.5,-0.2
Cc1ccc(S(=O)(=O)Nc2ccc3c(c2)CC(=O)N([C@@H](C)CO)C[C@H](C)[C@@H](CN(C)S(=O)(=O)c2cccs2)O3)cc1,.,.,.,4.2,77.2*,.
Cc1ccc2nc(Cc3ccc(N)cc3)[nH]c2c1,-14.0,39.2*,-19.1,43.9*,14.1,15.6
Nc1nnnn1/N=C/c1ccccn1,-9.1,-0.1,3.0,-2.2,83.4*,6.9
COc1ccc(C(O)c2nc(-c3cnc4ccccc4c3)cs2)cc1 (stereo not given),.,1.7,.,49.0*,12.1,.
Cc1ccc(/C=C/C(=O)C2C(=O)c3ccccc3C2=O)cc1,12.6,.,47.1*,.,.,-8.3
Cc1ccc(C(=O)N2CCc3ccccc32)cc1,-36.1,11.9,-25.1,51.0*,7.3,30.4
COCC(=O)Nc1cc(C(=O)NCCc2ccccc2)ccc1Cl,-23.1,12.8,-17.1,.,.,27.3
CSc1ccccc1OCc1cc(C(=O)N2CCN(C)C(c3ccccc3)C2)no1 (stereo not given),-13.5,0.8,-11.0,20.3,-3.9,12.3
Cc1ccc(C(=O)NC(=S)Nc2cccc3nsnc23)cc1,-10.6,.,-18.2,62.6*,-18.6,9.3
CSc1ncnc2[nH]ncc12,-6.1,5.7,-1.9,2.9,-10.3,7.3
COc1ccc(Nc2nc(N)nc(CSC(=S)N3CCOCC3)n2)cc1,-27.7,9.2,7.9,48.6*,3.1,30.1
